# HEK293 tox = HEK 293 cell cytotoxicity; Potency, µM (doses to about 115 µM), for the others: at the top dose activity change, negative = cytotoxicity, usual class: inhibitors; HEK 293 viability, ATP luminescence (CellTiter-Glo), 48-72 h; 94,000 compounds, 6.6% hits; also: % is scaled to controls: 0 for no effect and ±100 for the full control effect; nearly all actives have a fitted effect of over 60% in size
#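 Viability of HEK 293 cells, plated at 250 cells/well, was judged by cellular ATP after compound treatment for 48 or 72 hr. Luminescence was imaged 10 min after CellTiter-Glo addition at room temperature.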
# NIH3T3 tox = cytotoxic compounds in NIH 3T3 cells. Potency, µM (series often up to 96.7 µM), inactives show at the highest dose activity change, negative = cytotoxicity, hits mostly inhibitors. NIH 3T3 viability, CellTiter-Glo ATP luminescence, 48-72 h. 94,000 compounds, 4.3% hits. AID 1345082; also: % is scaled to controls: 0 for no effect and ±100 for the full control effect; nearly all actives have a fitted effect of over 55% in size
#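 Viability of NIH 3T3 cells after 48 or 72 hr compound treatment at 37 °C was assessed by CellTiter-Glo, with luminescence imaged following a 10 min room-temperature step.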
# NPR1 antag = antagonists of human natriuretic peptide receptor Npr1. P16066. HEK293 hNpr1 GloSensor cGMP, ANP-stimulated luminescence. Potency, µM (doses to about 46.3 µM), for the others: at the top dose activity change, negative = inhibition, most hits filed as inhibitors. 76,000 compounds, 1.6% hits. AID 1347048; calls by dose curve; also: % is scaled to controls: 0 for no effect and ±100 for the full control effect; nearly all actives have a fitted effect of over 60% in size
#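 Compound pre-incubated 30 min at room temperature on GloSensor-loaded HEK293 cells stably carrying hNpr1 and the pGS-40F cGMP biosensor. Stimulation uses hNppA at 0.1 nM final; luminescence is taken at baseline and 20 min post-agonist.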
# FLuc inh = Photinus pyralis luciferase inhibition. purified P. pyralis luciferase, luminescence, biochemical. Potency, µM (series often up to 115 µM), most hits filed as inhibitors. 76,000 compounds, 2.5% hits; also: % is scaled to controls: 0 for no effect and ±100 for the full control effect; nearly all actives have a fitted effect of over 65% in size
#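 Luminescence read by CCD imager after adding enzyme (10nM final) to wells holding compound, titrated in qHTS. Substrates 10uM each D-luciferin and ATP; buffer 50mM Tris acetate pH 7.5, 10mM Mg acetate, Tween-20, BSA.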
# GPT2 inh = inhibitors of human GPT2 alanine aminotransferase; Recombinant GPT2, coupled pyruvate oxidase/HRP Amplex Red fluorescence; Potency, µM (series often up to 57.7 µM), for the others: at the top dose activity change, negative = inhibition, actives largely listed as inhibitors; 100,000 compounds, 0.25% hits; AID 1671188; also: % is scaled to controls: 0 for no effect and ±100 for the full control effect; nearly all actives have a fitted effect of over 60% in size
# Target sequence (Q8TD30 whole entry, looked up): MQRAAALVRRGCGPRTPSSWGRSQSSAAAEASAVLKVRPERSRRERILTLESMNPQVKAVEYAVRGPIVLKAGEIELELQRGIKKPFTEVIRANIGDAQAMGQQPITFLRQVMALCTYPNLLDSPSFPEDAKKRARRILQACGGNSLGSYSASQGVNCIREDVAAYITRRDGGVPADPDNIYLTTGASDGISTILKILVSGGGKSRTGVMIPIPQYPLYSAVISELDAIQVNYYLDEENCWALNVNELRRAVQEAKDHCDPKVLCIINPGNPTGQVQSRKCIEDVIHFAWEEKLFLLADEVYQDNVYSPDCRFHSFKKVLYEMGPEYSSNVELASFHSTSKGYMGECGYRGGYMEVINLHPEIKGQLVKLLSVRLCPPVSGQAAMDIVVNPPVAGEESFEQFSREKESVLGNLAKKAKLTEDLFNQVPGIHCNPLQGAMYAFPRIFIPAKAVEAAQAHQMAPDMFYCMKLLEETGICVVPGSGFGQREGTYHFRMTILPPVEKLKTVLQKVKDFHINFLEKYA
#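 Fluorescence of coupled pyruvate oxidase/HRP/Amplex Red system (50uM Amplex, 30 min, dark) reports pyruvate formed by GPT2. Enzyme reaction: 10ng/uL GPT2, 2mM L-alanine, 250uM a-KG, 30 min room temperature, pH 7.5; 50uM AOA control.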
# NPR1 antag cnf = confirmation of human Npr1 natriuretic peptide receptor antagonists; HEK293 hNpr1 cGMP GloSensor luminescence, ANP-stimulated; Potency, µM (titrated, usually from 57.6 µM), for the others: top-dose activity change, negative = inhibition, hits mostly inhibitors; AID 1347044; 1,400 compounds, 76% hits; shares compounds with NPR1 antag; calls by dose curve; also: nearly all actives have a fitted effect of over 70% in size
# NPR2 antag = antagonizes human Npr2, subtype selectivity check. HEK293 hNpr2 GloSensor cGMP luminescence, CNP-stimulated. 1,400 compounds, 67% hits. AID 1347046. shares compounds with NPR1 antag. Potency, µM (top dose mostly 57.6 µM), for inactives: top-dose activity change, negative = inhibition, most hits filed as inhibitors; calls by dose curve; also: nearly all actives have a fitted effect of over 70% in size
# FLuc inh counter = counter-screen for Npr1 antagonists: firefly luciferase inhibitors | shares compounds with NPR1 antag | 1,400 compounds, 0.7% hits | purified FLuc enzyme, luminescence, Km substrate | Potency, µM (doses to about 57.6 µM), for inactives: at the highest dose activity change, negative = inhibition, actives largely listed as inhibitors; also: 0% is about no effect
# GloSensor cGMP = counter-screen for Npr1 antagonists: GloSensor control cell line; 1,400 compounds, 69% hits; HEK293 GloSensor cGMP, SNP-stimulated, luminescence; Potency, µM (highest dose often 57.6 µM), for inactives: at the highest dose activity change, negative = inhibition, usual class: inhibitors; AID 1347051; shares compounds with NPR1 antag; calls by dose curve; also: % is scaled to controls: 0 for no effect and ±100 for the full control effect; nearly all actives have a fitted effect of over 70% in size
# Numbers without * were called inactive; i = inactive; u = inconclusive; x = not tested or not shown; [ ] = remark or other dose. Rows were chosen to be rich in hits. Some 10% of all compounds tested hit in one or more screens of this group. Unless noted, calls follow the shape of the dose curve; as a rule, active = well fitted curve in the direction sought with a large enough effect; inconclusive = small, poorly fitted or top-dose-only effect, or another doubt; inactive = no such curve, though single readings can be large; an effect the other way counts as inactive or inconclusive. Potency is read from the fitted curve at half-maximal effect.
SMILES,HEK293 tox,NIH3T3 tox,NPR1 antag,FLuc inh,GPT2 inh,NPR1 antag cnf,NPR2 antag,FLuc inh counter,GloSensor cGMP
O=C(O)C[C@@H]1CCN(C(=O)Cc2ccccc2)C[C@@H]1CCN1CCN(c2ccccc2)CC1,1%,1%,8%,i,i,x,x,x,x
O=C1c2c(nc(CNc3ccc(OC(F)(F)F)cc3)n2Cc2ccccc2)NCCN1CCN1CCOCC1,u,u,-19%,i,-12%,x,x,x,x
CCc1nccn1CC(=O)NC(C)c1cnn(-c2ccccc2C)c1C (centres undefined),u,u,11µM*,i,-22%,u,u,-2%,u
CCOCCn1c(=O)[nH]c2cc(C(=O)NCc3n[nH]c(C)n3)ccc21,-4%,i,1%,i,i,x,x,x,x
CN1C[C@@H](NC(=O)Nc2cccc(C#N)c2)C[C@H]1c1nc(-c2ccc(Cl)cc2)no1,u,40µM*,25µM*,i,-35%[88.5 µM],16µM*,25µM*,3%[86.2 µM],18µM*
Cc1ccc(C)c(CN2C(=O)NC3(CCN(C(=O)Cc4cccc(F)c4)CC3)C2=O)c1,u,u,u,i,-18%,u,u,3%,u
O=C(Nc1ccc(Oc2ccccc2)cc1)O[C@@H]1CO[C@H]2[C@@H]1OC[C@@H]2NC(=O)c1ccc(C(F)(F)F)cc1,u,u,11µM*,i,u,22µM*,14µM*,-2%,15µM*
CNC(=O)C1CCCN1Cc1ccc(-c2cncnc2)cc1 (centres undefined),-13%[172 µM],-9%[138 µM],x,x,i,x,x,x,x
COc1cccc(CNC(=O)Nc2cccn3nc(C)nc23)c1,-2%,-15%,1%,i,-1%,x,x,x,x
O=C1N[C@H](CC(=O)N2CCN(c3ccc(C(F)(F)F)cn3)CC2)C(=O)Nc2ccccc21,u,-15%,u,i,-21%,u,u,-1%,u
O=C(c1cc(-c2ccccc2F)cc2c1OCCN2Cc1cccnc1)N1CCC1,u,u,u,i,-2%[88.5 µM],u,u,1%[86.2 µM],-11%[86.2 µM]
CN(C)C1CCN(C(=O)c2ccc(NC(=O)Nc3ccc(-c4nc(N5CCOCC5)nc(N5CCOCC5)n4)cc3)cc2)CC1,x,x,x,x,4%,x,x,x,x
Cc1ccc(C(=O)Nc2cccc(-c3nnc4n3CCCC4)c2)cc1,0%,-10%,-5%,u,i,x,x,x,x
OC1(CN2CCN(C(c3ccccc3)c3ccccc3)CC2)CNCCOC1 (centres undefined),u,u,1%,i,1%,x,x,x,x
CN(Cc1ccccc1)Cc1cc(C[C@@H]2CC[C@H](O)[C@@H](CNC(=O)c3cccc(F)c3)O2)no1,u,-21%,4%,i,-3%,x,x,x,x
O=C(c1ccc(F)cc1)N1CCC(Cc2nc(-c3ccc(F)cc3)no2)CC1,u,u,1.4µM*,i,i,1.7µM*,2.7µM*,-1%,1.9µM*
C[C@]1(CO)[C@H]2Cc3sc(NC(=O)c4c(F)cccc4F)nc3[C@@H](CC(=O)NCc3cccnc3)[C@]2(C)CC[C@H]1O,u,u,-2%,i,3%,x,x,x,x
O=S(=O)(N[C@H]1CO[C@H]2[C@@H]1OC[C@@H]2Nc1nccc(-c2ccc3c(c2)OCO3)n1)c1ccc2ccccc2c1,u,-48%,13µM*,i,3%,24µM*,u,0%,u
Cc1ccc(C)c(NC(=O)N2c3ccccc3CC2c2nc(C3CC3)no2)c1 (centres undefined),-22%,u,-9%,i,-8%,x,x,x,x
Cn1cc(CN2CCN(C(=O)c3ccoc3)CC2)ccc1=O,4%,i,-3%,i,i,x,x,x,x
COc1cccc(-c2noc(CC3CCN(C(=O)c4cccc(Cl)c4)CC3)n2)c1,u,u,8.9µM*,i,i,7.7µM*,11µM*,-12%,7.7µM*
Cc1nn2c(c1-c1ccccc1OCc1ccccc1)N(C(=O)Cc1ccccn1)CCC2,u,u,u,i,-7%[88.5 µM],20µM*,13µM*,1%[86.2 µM],-20%[86.2 µM]
CC(=O)Nc1ccc(S(=O)(=O)N[C@H]2CO[C@H]3[C@@H]2OC[C@H]3OC(=O)Nc2ccc(Oc3ccccc3)cc2)cc1,u,u,11µM*,i,u,12µM*,17µM*,u,12µM*
COc1ccc(C(=O)N2CCCCCCNC(=O)CC2)c(OC)c1,-5%,-10%,-16%,i,i,x,x,x,x
Brc1ccc(CN2CCC(c3nc4ccncc4[nH]3)C2)cc1 (centres undefined),u,u,11µM*,i,5%,24µM*,22µM*,-1%,u
SMILES,HEK293 tox,NIH3T3 tox,NPR1 antag,FLuc inh,GPT2 inh,NPR1 antag cnf,NPR2 antag,FLuc inh counter,GloSensor cGMP
O=C(Nc1cccc(Cl)c1)N1CCC(Oc2ncccc2C(=O)N2CCCCC2)C1 (centres undefined),-5%,1%,-2%,i,i,x,x,x,x
COc1ccc(NC(=O)O[C@@H]2CO[C@H]3[C@@H]2OC[C@@H]3NS(=O)(=O)c2ccc(Cl)cc2)cc1,-19%,u,-7%,u,2%,x,x,x,x
Cc1cccc(NC(=O)Cn2c(N3CCc4ccccc4C3)nc(C)cc2=O)c1,45µM*,u,-28%,i,i,-29%,u,0%,u
Cn1nc(C2CCN(C(=O)c3ccc(F)cc3)CC2)c2c1CCOC2,12%,i,4%,i,-6%,x,x,x,x
O=c1[nH]c2ccccc2n1C1CCN(c2nccc(-c3cccnc3)n2)CC1,14µM*,32µM*,11µM*,i,-5%,22µM*,24µM*,1%,19µM*
O=C(Nc1ccccn1)[C@@H]1C[C@@H](c2ccc(F)cc2)N(Cc2ccccc2)C1,u,u,u,i,-27%[88.5 µM],x,x,x,x
CCCN1C(=O)Cc2ccccc2C1C(=O)NCc1cc(OC)ccc1OC (centres undefined),u,-26%,-26%,i,i,u,u,3%,-11%

# Screening results: PubChem BioAssay, National Center for Advancing Translational Sciences (NCATS)
